Screening results: PubChem BioAssay, National Center for Advancing Translational Sciences (NCATS)
Compounds with a hit are over-represented: about 4.6% of the library has one in this group of screens.
Tau fluor counter: counter-screen for tau fibril formation inhibitors; 280,000 tested, 0.93% active; AID 1463; Potency, µM (doses to about 57.7 µM), inactives show top-dose activity change, negative = decrease; tau K18 P301L Alexa594 fluorescence, heparin fibrillization; note: potency is the fitted concentration of half-maximal effect; nearly all actives have a fitted effect of over 55% in size
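Human K18 P301L tau (15 uM unlabeled plus 0.24 uM Alexa 594-labeled, final) in 100 mM sodium acetate pH 7 was mixed with compound and 20 uM heparin and incubated 6 hr at 37 C.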
Tau fibril ThT: inhibitors of human tau fibril formation, thioflavin T binding; recombinant tau K18 P301L, heparin-induced fibrillization, ThT fluorescence; Potency, µM (top dose mostly 57.4 µM), inactives show top-dose activity, negative = inhibition, hits mostly inhibitors; 270,000 tested, 2.1% active; AID 1460; note: potency is the fitted concentration of half-maximal effect; nearly all actives have a fitted effect of over 55% in size
Target sequence (P10636 561-689 P618L limits assumed): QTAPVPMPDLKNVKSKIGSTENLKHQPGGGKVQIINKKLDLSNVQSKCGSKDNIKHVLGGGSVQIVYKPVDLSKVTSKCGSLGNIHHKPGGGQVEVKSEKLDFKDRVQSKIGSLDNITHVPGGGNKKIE
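ThT emission at 510 nm, taken 1 hr after adding 30 uM dye, quantifies aggregates formed when 20 uM heparin acts on human tau K18 P301L for 6 hr at 37 C.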
PNC assembly inh: perinucleolar compartment assembly inhibition. PC3M PTB-GFP, PNC prevalence imaging, 16 h; stronger effect = lower value. activity change (PNC), negative = inhibition, % at 10 µM. 140,000 tested, 3.1% active. AID 2417;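 active = readout at or below -70, meaning at least 70% loss of cells showing the perinucleolar compartment, a nuclear body marking cancer cells; inconclusive = readout between -30 and a set limit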;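 note: plate controls were DMSO wells for no effect and camptothecin positive control wells for full effect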
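Read-out is percentage of cells bearing a perinucleolar compartment, from automated 20x imaging of fixed, Hoechst-stained PC3M PTB-GFP cells. Cells were seeded 4 h, then exposed 16 h to compound (23 nl of library stock) in duplicate plates.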
TRb SRC2 PPI: inhibitors of human thyroid hormone receptor beta-SRC2 interaction; P10828; TRbeta-SRC2 peptide binding, fluorescence polarization; receptor liganded with 1 µM T3; Potency, µM (titrated, usually from 106 µM), for the others: at the top dose activity change, negative = inhibition, hits mostly inhibitors; 280,000 tested, 0.065% active; AID 1469;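 note: potency is the fitted concentration of half-maximal effect; plate controls were bound peptide for no effect and peptide without receptor for full effect; nearly all actives have a fitted effect of over 50% in size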
Target sequence (P10828 whole entry, looked up): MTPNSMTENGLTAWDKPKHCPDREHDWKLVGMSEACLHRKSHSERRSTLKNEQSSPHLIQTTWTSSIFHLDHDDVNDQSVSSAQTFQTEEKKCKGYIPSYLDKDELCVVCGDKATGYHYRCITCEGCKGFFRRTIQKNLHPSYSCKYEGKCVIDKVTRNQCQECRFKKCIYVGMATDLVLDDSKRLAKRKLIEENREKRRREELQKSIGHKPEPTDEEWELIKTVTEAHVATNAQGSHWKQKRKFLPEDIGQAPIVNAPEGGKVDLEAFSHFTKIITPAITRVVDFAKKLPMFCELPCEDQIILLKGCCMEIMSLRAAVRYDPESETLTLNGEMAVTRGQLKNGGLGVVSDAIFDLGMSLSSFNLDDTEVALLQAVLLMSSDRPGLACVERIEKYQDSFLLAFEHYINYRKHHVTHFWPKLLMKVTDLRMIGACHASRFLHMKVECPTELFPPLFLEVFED
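Polarization signal, normalized between peptide-alone and full complex controls, measured compound effects on T3-liganded human TRb LBD (0.6 uM) binding 20 nM Texas Red SRC2 peptide after 5 hr.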
Tau FP inhib: tau fibrillization inhibition (FP). P10636. 280,000 tested, 0.39% active. Potency, µM (series often up to 57.7 µM), for inactives: at the top dose activity, negative = inhibition, usual class: inhibitors. K18 P301L tau heparin fibrillization, Alexa594 FP, 6 h; note: potency is the fitted concentration of half-maximal effect; nearly all actives have a fitted effect of over 55% in size
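FP of Alexa 594-tau after heparin (20 uM) induction. Substrate: human K18 P301L, 15 uM unlabeled, 0.24 uM labeled. Buffer 100 mM sodium acetate pH 7. 6 hr, 37 C.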
TexasRed fluor: Texas Red fluorescence interference in TRb-SRC2 counter-screen; 280,000 tested, 0.29% active; Potency, µM (series often up to 106 µM), for the others: top-dose fluorescence change, negative = quenching; TRb/SRC2 Texas Red total fluorescence interference; active = well fitted curve in either direction with a large enough effect; inconclusive = small, poorly fitted or top-dose-only effect; note: potency is the fitted concentration of half-maximal effect
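Human TRβ ligand-binding domain (0.6 uM) and Texas Red SRC2 peptide (20 nM) in Tris buffer with 1 uM T3 and 5% DMSO were incubated with pinned compound for 5 hr at ambient temperature. Total fluorescence was computed as S + 2P (555/632 nm).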
* hit, by the source's call; u = inconclusive; x = no result given; [ ] = another dose, or the depositor's remark. Unless noted, calls come from the whole dose curve; as a rule, active = well fitted curve in the direction sought with a large enough effect; inconclusive = small, poorly fitted or top-dose-only effect, or another doubt; inactive = no such curve, though single readings can be large; an effect the other way counts as inactive or inconclusive. Unless noted, % is set by controls: 0 for no effect and ±100 for the full control effect.

SMILES	Tau fluor counter	Tau fibril ThT	PNC assembly inh	TRb SRC2 PPI	Tau FP inhib	TexasRed fluor
N#CC(C#N)=C1C=CC=CN1/C(=C\c1ccco1)C(=O)c1ccc(Cl)cc1	u	22µM*	u	12%	28µM*	-10%
Cn1c(=O)c2c(nc(SCC(=O)NCc3ccc4c(c3)OCO4)n2Cc2ccc(Cl)cc2)n(C)c1=O	-28%	-10%	-100*	-5%	13%	-12%
O=C(Nc1ccccc1)c1cc(Cl)nc2ccccc12	-13%	-5%	-100*	9%	0%	-1%
CCOC(=O)c1cc2c(nc1NC(=S)Nc1ccccc1)CC(C)(C)OC2	-3%	-4%	-82*	0%	6%	2%
O=S(=O)(O)CCS	-14%	22µM*	x	9%	u	-3%
COc1ccc2oc(=O)c(C(=O)NCCc3c(C)[nH]c4c(Cl)cccc34)cc2c1	-29%	u	x	2%	-6%	3%
CCOc1cc(C=C(C(=O)OC)C(=O)OC)ccc1OCc1ccc([N+](=O)[O-])cc1	-26%	13µM*	12	-19%	17%	-4%
CC1CC(C)CN(C(=O)COC(=O)CNS(=O)(=O)/C=C/c2ccccc2)C1 (stereo not given)	-3%	-2%	-26	-8%	-4%	1%
CCOCC(=O)Nc1nc2ccc(C)cc2s1	-6%	-5%	-100*	-6%	-3%	-6%
CCOC(=O)c1ccc(NC(=O)c2nc[nH]c2C(=O)N[C@@H](C)C(=O)OC(C)(C)C)cc1	u	13%	x	7%	u	0%
C=CCN=C(NC#N)SCc1ccccc1Cl	-11%	-11%	16	-4%	3%	1%
CNC(=O)C(C)NS(=O)(=O)c1ccc(F)cc1 (stereo not given)	-7%	-24%	-1	-2%	1%	-2%
O=C(O)c1cccc2cccnc12	-5%	-1%	51	-12%	-6%	-1%
COc1cc(NC2=Nc3cccc4cccc2c34)cc(OC)c1OC	6%	3%	u	9%	2%	-1%
CCCCCCC(=O)Nc1nc(C)c(-c2csc(Nc3ccccc3OC)n2)s1	14µM*[quencher]	u	u	-9%	16%	2%
Cc1ccc(S(=O)(=O)N(C)c2ccc(OCC(=O)NCc3ccco3)cc2)cc1	-20%	-12%	-18	1%	-15%	-3%
COCCN(CCOC)S(=O)(=O)c1ccc(C(=O)Nc2sc3c(c2C(N)=O)CCCCC3)cc1	-17%	5%	-119*	-5%	-11%	2%
O=C(Cn1cc(S(=O)(=O)Cc2ccccc2F)c2ccccc21)NCc1ccccc1	-13%	11%	x	6%	-10%	0%
O=C(/C=C/c1c(Cl)cccc1Cl)n1cccn1	-13%	10µM*	-95*	-6%	u	-2%
O=C(CSc1oc(-c2ccc(F)cc2)nc1S(=O)(=O)c1ccccc1)NCC1CCCO1 (stereo not given)	-7%	5%	-119*	-19%	-8%	2%
Cc1ccc(N2CSC3=C(C#N)C(c4cccs4)CC(=O)N3C2)cc1 (stereo not given)	-20%	u	u	0%	u	-2%
CCCCOC(=O)/C=C/c1c(C)[nH]c(=O)[nH]c1=O	-2%	-3%	22	-1%	-4%	0%
CCOC(=O)C1=C(c2ccccc2)N=c2s/c(=C\c3ccc(O)cc3)c(=O)n2C1c1cccs1 (stereo not given)	8.9µM*[quencher]	u	21	9%	32µM*	0%
CCN(CC)S(=O)(=O)c1cccc(C(=O)/C=C2/N(C)c3ccccc3C2(C)C)c1	-28%	-19%	u	2%	12%	0%
CC(C)(C)NC(=O)/C=C/c1cccc(C(F)(F)F)c1	-8%	-5%	u	5%	1%	-1%
SMILES	Tau fluor counter	Tau fibril ThT	PNC assembly inh	TRb SRC2 PPI	Tau FP inhib	TexasRed fluor
CC1(C)CC(=O)C(CC2=C(O)CC(C)(C)CC2=O)=C(O)C1	-23%	16µM*	u	-4%	40µM*	-5%
O=C(Nc1ccc(F)cc1)C(=O)C1C(=O)Nc2ccccc21 (stereo not given)	-13%	u	x	0%	7%	-1%
CCOc1ccc(OCC)c(NC(=O)CSc2nc3c(c(=O)n(C)c(=O)n3C)n2CC)c1	-6%	-4%	u	6%	5%	-5%
Cn1c(N)c(C(=O)COC(=O)c2cc(-c3ccco3)nc3ccccc23)c(=O)n(C)c1=O	u	u	52	11%	2%	-8%
O=C(COC(=O)c1ccccc1Cc1ccccc1)Nc1ccc(SC(F)F)cc1	u	3%	-13	-5%	25µM*	0%
O=[N+]([O-])c1cc(/C=N\Nc2nccs2)ccc1O	14µM*[quencher]	13µM*	-11	u	u	25µM*[quencher]
CN(C)c1ccc(NC(=O)c2sc(SCC(=O)Nc3nccs3)nc2N)cc1	14µM*[quencher]	4µM*	53	3%	11%	-6%
Cc1ccc(/C=N/Nc2cc(C)nc(NCc3ccccc3)n2)cc1	u	u	x	-2%	u	4%
COc1ccc(OC)c(N2C(=O)C(Cl)=C(N3CCCCC3)C2=O)c1	u	13µM*	12	2%	16µM*	-5%
O=C1c2ccccc2-c2onc3ccc(Oc4ccccc4)c1c23	6.3µM*[quencher]	4.5µM*	-11	-4%	u	2%
c1ccc(-c2cc3c(nn2)CCc2nonc2-3)cc1	-2%	-5%	-102*	5%	-2%	-1%
COC(=O)COc1ccc(C2C(C(=O)OC)=C(C)NC3=C2C(=O)c2ccccc23)cc1OC (stereo not given)	14µM*[quencher]	14µM*	x	-6%	6%	-2%
CCOc1cc(S(=O)(=O)Nc2ccccn2)ccc1F	1%	3%	-10	1%	-1%	1%
O=C(O)c1cccc(N2CCCCS2(=O)=O)c1	-2%	-8%	-10	-11%	4%	0%
Cn1ccnc1Sc1nc2c(c(=O)n(C)c(=O)n2C)n1C	-6%	-6%	u	-9%	-7%	0%
CCCCN(c1ccccc1)S(=O)(=O)c1ccc2c(c1)CCN2C(=O)CCC(=O)O	5%	-4%	-83*	0%	4%	-2%
Cc1nc(C)n(CC(O)COc2ccc(C(=O)c3ccccc3)cc2)n1 (stereo not given)	6%	2%	-95*	3%	5%	-1%
COc1cc(N/N=C(\C)c2ccc(N)cc2)nc(-c2ccccc2)n1	14µM*[quencher]	16µM*	x	-4%	3%	-4%
CCOC(=O)c1sc(NC(=O)CSc2n[nH]c(-c3ccncc3)n2)c(C#N)c1C	-21%	-18%	34	6%	-6%	2%
CCCCN1CCc2[nH]c(=S)[nH]c(=O)c2C1	-5%	-5%	46	-22%[53 µM]	5%	0.71µM*[quencher]
